# Measurements as given in paper PMC8384837, “Expanding the binding specificity for RNA recognition by a PUF domain”.
# Where a chain is given by its changes, count along the chain named.
# Experiments:
# Assay in all cases: yeast three-hybrid, YBZ-1, SC-Leu-His + 0.5 mM 3-AT, 4 days
# Details in all cases: tags: N-Gal4 AD-HA kept; label: inside an RPR1-promoter hybrid RNA with tandem MS2 sites; ssRNA
# [1] = molecular target: PUM1 PUF domain R1-KGM (Homo sapiens, UniProt Q14671 828-1176, S863K;R864G;Q867M)
# In short: (§1)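 The interaction score is the log change in how often each variant appears, from input to selection. Frequencies came from PCR-amplified, Illumina-sequenced repeat regions of Pumilio-1 PUF domain libraries grown in strain YBZ-1 (LexA–MS2 coat fusion, HIS3 reporter) alongside matching RNA elements. Input plates were SC-Leu and selection plates were SC-Leu-His + 0.5 mM 3-AT, each for four days, and the log2 calculation used a pseudocount of 1 where a variant was absent.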
# [2] = molecular target: PUM1 PUF domain R1-YPR (Homo sapiens, UniProt Q14671 828-1176, S863Y;R864P;Q867R)
# In short: as §1
# [3] = molecular target: PUM1 PUF domain R5-GRG (Homo sapiens, UniProt Q14671 828-1176, C1007G;Q1011G)
# In short: as §1
# [4] = molecular target: PUM1 PUF domain R7-KYN (Homo sapiens, UniProt Q14671 828-1176, S1079K;N1080Y;E1083N)
# In short: as §1
# [5] = molecular target: PUM1 PUF domain R3-IRT (Homo sapiens, UniProt Q14671 828-1176, C935I;Q939T)
# In short: as §1
# [6] = molecular target: T1, PUM1 PUF domain R6-IYL (Homo sapiens, UniProt Q14671 828-1176, N1043I;Q1047L)
# T1 sequence: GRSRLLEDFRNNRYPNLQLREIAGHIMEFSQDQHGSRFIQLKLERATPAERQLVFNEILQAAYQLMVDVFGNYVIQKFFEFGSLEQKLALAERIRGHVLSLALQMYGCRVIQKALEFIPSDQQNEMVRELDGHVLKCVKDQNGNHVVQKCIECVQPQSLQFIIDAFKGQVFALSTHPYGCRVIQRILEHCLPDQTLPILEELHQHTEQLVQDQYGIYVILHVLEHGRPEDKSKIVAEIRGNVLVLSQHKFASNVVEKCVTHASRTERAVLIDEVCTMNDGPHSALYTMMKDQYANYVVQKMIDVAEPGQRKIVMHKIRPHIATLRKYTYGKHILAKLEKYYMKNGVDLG
# In short: as §1
# [7] = molecular target: PUM1 PUF domain R3-GRT (Homo sapiens, UniProt Q14671 828-1176, C935G;Q939T)
# In short: as §1
# [8] = molecular target: T2, PUM1 PUF domain R6-SYA (Homo sapiens, UniProt Q14671 828-1176, N1043S;Q1047A)
# T2 sequence: T1 sequence with I216S, L220A
# In short: as §1
# [9] = molecular target: PUM1 PUF domain R8-SWS (Homo sapiens, UniProt Q14671 828-1176, N1122S;Y1123W;Q1126S)
# In short: as §1
# [10] = molecular target: PUM1 PUF domain R3-VRT (Homo sapiens, UniProt Q14671 828-1176, C935V;Q939T)
# In short: as §1
# [11] = molecular target: PUM1 PUF domain R3-YWG (Homo sapiens, UniProt Q14671 828-1176, C935Y;R936W;Q939G)
# In short: as §1
# [12] = molecular target: PUM1 PUF domain R2-KRG (Homo sapiens, UniProt Q14671 828-1176, N899K;Y900R;Q903G)
# In short: as §1
# [13] = molecular target: PUM1 PUF domain R3-WWV (Homo sapiens, UniProt Q14671 828-1176, C935W;R936W;Q939V)
# In short: as §1
# [14] = molecular target: PUM1 PUF domain R5-LHP (Homo sapiens, UniProt Q14671 828-1176, C1007L;R1008H;Q1011P)
# In short: as §1
# [15] = molecular target: PUM1 PUF domain R5-DGA (Homo sapiens, UniProt Q14671 828-1176, C1007D;R1008G;Q1011A)
# In short: as §1
# [16] = molecular target: PUM1 PUF domain R4-DWR (Homo sapiens, UniProt Q14671 828-1176, N971D;H972W;Q975R)
# In short: as §1
# [17] = molecular target: PUM1 PUF domain R7-LSS (Homo sapiens, UniProt Q14671 828-1176, S1079L;N1080S;E1083S)
# In short: as §1
# [18] = molecular target: PUM1 PUF domain R7-RCG (Homo sapiens, UniProt Q14671 828-1176, S1079R;N1080C;E1083G)
# In short: as §1
# [19] = molecular target: PUM1 PUF domain R3-FCE (Homo sapiens, UniProt Q14671 828-1176, C935F;R936C;Q939E)
# In short: as §1
# [20] = molecular target: PUM1 PUF domain R3-LFM (Homo sapiens, UniProt Q14671 828-1176, C935L;R936F;Q939M)
# In short: as §1
sequence,measurement,setting,value
GGCUAGAACUAGUGGAUCCCCCGGCGCCCGGCGGCUCGAGCCCGGGUAAGUGUAAAUUGUCUGCAUGCCGCCGGGCGCCAUGCCUGCAGGUCGACUCUAGAAAACAUG,binding signal,[1],0.32 log2 enrichment (interaction score)
same,binding signal,[2],5.44 log2 enrichment (interaction score)
GGCUAGAACUAGUGGAUCCCCCGGCGCCCGGCGGCUCGAGCCCGGGUAAGUGUCAAUAGUCUGCAUGCCGCCGGGCGCCAUGCCUGCAGGUCGACUCUAGAAAACAUG,binding signal,[3],0.84 log2 enrichment (interaction score)
GGCUAGAACUAGUGGAUCCCCCGGCGCCCGGCGGCUCGAGCCCGGGUAAGUCUAAAUAGUCUGCAUGCCGCCGGGCGCCAUGCCUGCAGGUCGACUCUAGAAAACAUG,binding signal,[4],3.09 log2 enrichment (interaction score)
GGCUAGAACUAGUGGAUCCCCCGGCGCCCGGCGGCUCGAGCCCGGGUAAGUGUAAAUAGUCUGCAUGCCGCCGGGCGCCAUGCCUGCAGGUCGACUCUAGAAAACAUG,binding signal,[5],4.08 log2 enrichment (interaction score)
same,binding signal,[6],4.93 log2 enrichment (interaction score)
same,binding signal,[7],2.82 log2 enrichment (interaction score)
same,binding signal,[8],2.48 log2 enrichment (interaction score)
same,binding signal,[9],2.46 log2 enrichment (interaction score)
same,binding signal,[3],3.08 log2 enrichment (interaction score)
same,binding signal,[10],3.97 log2 enrichment (interaction score)
same,binding signal,[11],4.94 log2 enrichment (interaction score)
GGCUAGAACUAGUGGAUCCCCCGGCGCCCGGCGGCUCGAGCCCGGGUAAGUGUAAAGAGUCUGCAUGCCGCCGGGCGCCAUGCCUGCAGGUCGACUCUAGAAAACAUG,binding signal,[12],4.1 log2 enrichment (interaction score)
GGCUAGAACUAGUGGAUCCCCCGGCGCCCGGCGGCUCGAGCCCGGGUAAGUGUAAAUCGUCUGCAUGCCGCCGGGCGCCAUGCCUGCAGGUCGACUCUAGAAAACAUG,binding signal,[1],2.83 log2 enrichment (interaction score)
same,binding signal,[2],3.29 log2 enrichment (interaction score)
GGCUAGAACUAGUGGAUCCCCCGGCGCCCGGCGGCUCGAGCCCGGGUAAGUGUAAUUAGUCUGCAUGCCGCCGGGCGCCAUGCCUGCAGGUCGACUCUAGAAAACAUG,binding signal,[7],1.63 log2 enrichment (interaction score)
same,binding signal,[13],2.73 log2 enrichment (interaction score)
same,binding signal,[11],4.54 log2 enrichment (interaction score)
GGCUAGAACUAGUGGAUCCCCCGGCGCCCGGCGGCUCGAGCCCGGGUAAGUGUUAAUAGUCUGCAUGCCGCCGGGCGCCAUGCCUGCAGGUCGACUCUAGAAAACAUG,binding signal,[14],3.09 log2 enrichment (interaction score)
same,binding signal,[15],2.6 log2 enrichment (interaction score)
same,binding signal,[3],3.72 log2 enrichment (interaction score)
GGCUAGAACUAGUGGAUCCCCCGGCGCCCGGCGGCUCGAGCCCGGGUAAGUGUGAAUAGUCUGCAUGCCGCCGGGCGCCAUGCCUGCAGGUCGACUCUAGAAAACAUG,binding signal,[3],3.07 log2 enrichment (interaction score)
GGCUAGAACUAGUGGAUCCCCCGGCGCCCGGCGGCUCGAGCCCGGGUAAGUGUACAUAGUCUGCAUGCCGCCGGGCGCCAUGCCUGCAGGUCGACUCUAGAAAACAUG,binding signal,[16],6.69 log2 enrichment (interaction score)
GGCUAGAACUAGUGGAUCCCCCGGCGCCCGGCGGCUCGAGCCCGGGUAAGCGUAAAUAGUCUGCAUGCCGCCGGGCGCCAUGCCUGCAGGUCGACUCUAGAAAACAUG,binding signal,[9],2.67 log2 enrichment (interaction score)
GGCUAGAACUAGUGGAUCCCCCGGCGCCCGGCGGCUCGAGCCCGGGUAAGUUUAAAUAGUCUGCAUGCCGCCGGGCGCCAUGCCUGCAGGUCGACUCUAGAAAACAUG,binding signal,[17],2.47 log2 enrichment (interaction score)
same,binding signal,[18],2.43 log2 enrichment (interaction score)
GGCUAGAACUAGUGGAUCCCCCGGCGCCCGGCGGCUCGAGCCCGGGUAAGUGUAUAUAGUCUGCAUGCCGCCGGGCGCCAUGCCUGCAGGUCGACUCUAGAAAACAUG,binding signal,[16],5.3 log2 enrichment (interaction score)
GGCUAGAACUAGUGGAUCCCCCGGCGCCCGGCGGCUCGAGCCCGGGUAAGUGUAAGUAGUCUGCAUGCCGCCGGGCGCCAUGCCUGCAGGUCGACUCUAGAAAACAUG,binding signal,[19],3.54 log2 enrichment (interaction score)
same,binding signal,[7],1.58 log2 enrichment (interaction score)
same,binding signal,[13],4.18 log2 enrichment (interaction score)
same,binding signal,[11],6.77 log2 enrichment (interaction score)
same,binding signal,[20],5.47 log2 enrichment (interaction score)
